Measurements from PubChem BioAssay AID1049 (The Scripps Research Institute Molecular Screening Center, 2008).
Among all 200,000 compounds or so, about 780 (0.39%) were called active. The sample holds actives, similar compounds and a random draw of the others, so the mix is not that of the screen. Values without a mark were called inactive. Cut-off read from the data, not from the text of the source: active = TR-FRET ratio above about 2000; inactive = the rest.

Assay: detection-format interference in TR-FRET ratio – biochemical, artefact control for PPARgamma SRC-2 agonist project, primary screen (AID 1049)
Settings: TR-FRET artefact counter-screen; at 8 µM; stronger effect = higher value

SMILES	TR-FRET ratio
NC(=NC(=O)c1ccccc1)N1CCOCC1	1360
COC(=O)[C@@H]1CC[C@H](C)[C@@H](c2ccc(C)cc2)N1C(=O)c1ccc(/C=N/O[C@H](C)c2cn([C@@H]3COC[C@H]3O)nn2)cc1	1550
CN(CC(=O)N1CCN(c2ccccc2)CC1)S(=O)(=O)c1cccs1	1460
O=C(COC(=O)c1c2c(nc3ccccc13)/C(=C\c1cccs1)CCC2)Nc1ccccc1Cl	1590
COC(=O)CN1C(=O)N/C(=C/c2ccc(OC)c(C)c2OC)C1=O	1240
CCn1c(=O)cc(SCC(=O)NCc2ccc3c(c2)OCO3)c2ccccc21	2130 (active)
O=C(CSc1nc2c(cnn2-c2ccc(F)cc2)c(=O)[nH]1)N1CCCCCC1	1460
COc1cc2c(cc1OC)C(Nc1ccc(S(N)(=O)=O)cc1)=NC(C)(C)C2	2460 (active)
COc1ccc(/C(O)=C2\C(=O)C(=O)N(Cc3ccco3)C2c2ccc(OC)cc2OC)cc1 (centres undefined)	1620
CCC(c1nnnn1C1CCCC1)N(Cc1cccs1)Cc1cc2cccc(C)c2[nH]c1=O (centres undefined)	1590
O=c1[nH]cnc2c1c(-c1ccccc1)cn2-c1ccc(F)cc1	1650
Cc1ccc(NC(=O)COc2ccc(-n3ccnc3)cc2)cc1Cl	1510
Cc1cccc(OCc2nnc(SCC(=O)N3CCN(C(=O)c4ccco4)CC3)n2C)c1C	1760
CCOC(=O)c1sc(NC(=O)CSc2n[nH]c(CC)n2)nc1C	1730
CCOC(=O)c1c(NC(=O)CNC2CCCc3ccccc32)sc(C(N)=O)c1C (centres undefined)	2030 (active)
Cc1cccc2cc(CN(Cc3cccs3)C(c3nnnn3C3CCCC3)C(C)C)c(=O)[nH]c12 (centres undefined)	1580
C/C(=N\N1CCN(Cc2ccc(C)cc2)CC1)c1ccco1	1400
O=C(N1CCCCC1)N1CCN(C(=O)N2CCCCC2)CC1	1520
Cc1ccccc1N1CCN(CCCOc2ccc3c(C)cc(=O)oc3c2)CC1	1510
Cc1cc2ccccc2n1CCC(=O)O	1790

SMILES	TR-FRET ratio
CCOC(=O)C1(Cc2cccc(OC)c2)CCN(C(C)CC(C)(C)O)CC1 (centres undefined)	1480
CCCOc1ccc(N/C=C/C(=O)C(C)(C)C)cc1	1530
COC(=O)c1cc2n(n1)CCCNC2=O	1460
COc1cccc(NC(=S)N(Cc2ccc(C)cc2)Cc2ccccn2)c1	1700
O=C(O)CC/C(=N\NC(=O)c1ccc(F)cc1)c1ccc(Br)cc1	1580
C/C=N/NC(=O)CCCC(=O)N/N=C/C	1590
Cc1nc2ccccc2cc1OCc1ccc(F)cc1	1730
COc1ccc(C2=NN(c3nc4ccccc4s3)C(=O)C2)cc1	1550
Cc1ccccc1N1C(=O)C(Oc2ccc(Cl)cc2)C1CNCC1CCCO1 (centres undefined)	1310
COCC(=O)Nc1nnc(COc2ccccc2)s1	1270
COc1ccc(C2/C(=C(/O)c3ccccc3)C(=O)C(=O)N2c2ncccn2)cc1OC (centres undefined)	1610
O=C(COC(=O)/C=C/c1cccc(Cl)c1)NCCc1ccccc1	1440
C=CCNC(=O)CSc1nc2sc(C)c(C)c2c(=O)[nH]1	1430
COC(=O)C(C)NC(=O)COc1ccc2ccccc2c1 (centres undefined)	1440
CCOc1ccc(N2C(=O)Nc3ccccc3C2(O)C(=O)NCc2ccco2)cc1 (centres undefined)	1700
O=S(=O)(/N=C(/Nc1ccccc1)c1ccccc1)c1cccs1	1640
COc1cccc(NC(=O)c2ccc3c(SCC(=O)O)c4c(nc3c2)CCCC4)c1	1460
CC(C)NC(=O)CSc1ccccc1C(=O)NCc1ccc2c(c1)OCO2	1420
Cc1ccc(S(=O)(=O)Nc2nc3ccccc3s2)cc1[N+](=O)[O-]	1360
O=C(CSCc1ccc(Cl)cc1)N1CCCCC1	1510

SMILES	TR-FRET ratio
COc1cc(/C=N/N=C(\N)c2nonc2N)cc(OC)c1OC	1490
Cc1cc(C)c(NC(=O)CS(=O)CC(=O)Nc2cccnc2)c(C)c1 (centres undefined)	1340
CN(C)C(=O)c1ccc2c(c1)C1C3CCC(C3)C1C(c1ccccc1)N2 (centres undefined)	1630
Nc1c(NCCc2ccccc2)c2ccccc2oc1=O	1500
COc1ccc(/C(O)=C2/C(=O)C(=O)N(c3nc(C)c(C)s3)C2c2ccco2)cc1 (centres undefined)	2180 (active)
Cn1c(=O)cc(SCC(=O)N2CCN(C(=O)c3ccco3)CC2)c2ccccc21	2320 (active)
CNC(=S)N1N=C(c2ccccc2)CC1c1ccc(Br)cc1 (centres undefined)	1990 (active)
Cc1ccccc1-c1n[nH]c(=S)n1/N=C/c1ccc(-c2ccccc2Br)o1	2460 (active)
CC(C)OCCCNC(=S)N1CCC(C(=O)c2ccc3c(c2)OCCO3)CC1	1610
COc1cc(OC)cc(-c2nnc(SCC(=O)Nc3ccc(C(=O)O)cc3)s2)c1	2010 (active)
COc1cccc(-c2ccc(SCC(=O)N3CCN(c4ccccc4)CC3)nn2)c1	1690
CCN(C(=O)COC(=O)c1c(NC(C)=O)sc(C)c1C)C1CCS(=O)(=O)C1 (centres undefined)	1610
O=C(Oc1ccccc1)Oc1ccc2c(c1)oc(=O)c1ccccc12	2370 (active)
O=C(c1ccc2ccccc2n1)N1CCN(c2ccccc2Cl)CC1	1700
Cc1ccc2[nH]c(=O)c(CN(CC3COCCO3)C(=O)Nc3ccccc3C)cc2c1 (centres undefined)	1560
CCOC(=O)C1CCN(C(=O)CSc2cc(=O)n(C)c3ccccc23)CC1	2840 (active)
Cc1n[nH]c(=S)n1/N=C/c1ccc(Br)o1	1670
O=C(O)/C=C/c1ccc(OCCCF)cc1	1530
CCC(C)(C)NC(=O)/C=C/c1cc(OC)c(OC)c(S(=O)(=O)N2CCc3ccccc32)c1	1580
